Among the test systems are NCI-H23 lung; NCI-H226 lung; NCI-H322M lung; HOP-62 NSCLC; NCI-H460 lung; HOP-92 NSCLC; NCI-H522 lung; A549/ATCC NSCLC; 786-0 renal; COLO 205 colon; DU-145 prostate; MALME-3M melanoma; MDA-MB-231 breast; RXF 393 renal; SF-268 CNS; SF-295 CNS; SF-539 CNS; UACC-257 melanoma; M14 melanoma.
What all share (assay): NCI-60 one-dose screen, 48 h (100 = growth as untreated, 0 = no growth, -100 = all killed)
Holding throughout (settings): 10 µM unless noted

Compounds without any hit were thinned out: in the full panel of roughly 83,000, 20% have a hit.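 In brief: 96-well plates, 48 h treatment, single concentration, percent growth endpoint.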 A number with no mark means an inactive call. Activity calls are given as the source filed them. Rule for the calls: active = growth percent below 10; inactive = the rest.

With `COc1cc(/C=C/C(=O)c2nc3cc(F)ccc3nc2C)cc(OC)c1OC`, the growth with NCI-H23 lung is 64.6%; in the test with NCI-H226 lung, 103%; in the test on NCI-H322M lung it was 102%; in the test on HOP-62 NSCLC it was 106%; in the test with NCI-H460 lung, 53.5%; in the test on HOP-92 NSCLC, 48.9%. Further, the growth is 70.3% in the test on NCI-H522 lung; 65% in the test with A549/ATCC NSCLC; 75.7% in the test with 786-0 renal; 82% in the test on COLO 205 colon; 22.9% in the test on DU-145 prostate; 65.3% in the test with MALME-3M melanoma. The growth with MDA-MB-231 breast is 85%; in the test on RXF 393 renal, 54.5%; in the test with SF-268 CNS it was 89.2%; in the test on SF-295 CNS, 347%; with SF-539 CNS, 97.5%; in the test on UACC-257 melanoma, 74.1%. Further, in the test with M14 melanoma, the growth was 73.1%.

With `O=C1/C=C/[C@@H](O)[C@@H]2C[C@@H](O)C[C@H]2/C=C/CCC[C@H](CCc2ccc3ncccc3c2)O1`, the growth was -32.5% (active) in the test with NCI-H23 lung; -28.7% (active) with NCI-H226 lung; 17.6% with NCI-H322M lung; 15.3% with HOP-62 NSCLC; 15% in the test with NCI-H460 lung; 30.2% with HOP-92 NSCLC. Moreover, the growth in the test with NCI-H522 lung is -53.4% (active); in the test with A549/ATCC NSCLC it was 19.2%; in the test on 786-0 renal, -50.2% (active); with COLO 205 colon, -98.4% (active); in the test on DU-145 prostate it was 13.5%; with MALME-3M melanoma it was -17.8% (active). Also, the growth is -43% (active) with MDA-MB-231 breast; -32.6% (active) in the test on RXF 393 renal; 15.2% with SF-268 CNS; 1.79% (active) with SF-295 CNS; 19.2% with SF-539 CNS; 19.3% with UACC-257 melanoma. Also, the growth with M14 melanoma was 6.52% (active).

`NS(=O)(=O)c1ccc(CCN2C(=O)C3C(C2=O)C2(Cl)C(Cl)=C(Cl)C3(Cl)C2(Cl)Cl)cc1` (configuration not stated): the growth in the test on NCI-H23 lung is 92.9%; in the test with NCI-H226 lung it was 101%; with NCI-H322M lung, 104%; in the test on HOP-62 NSCLC, 104%; in the test on NCI-H460 lung, 104%; in the test with HOP-92 NSCLC it was 47.6%. The growth is 91% in the test on NCI-H522 lung; 101% in the test on A549/ATCC NSCLC; 95.3% in the test with 786-0 renal; 108% in the test on COLO 205 colon; 96.5% in the test on DU-145 prostate; 90.5% with MALME-3M melanoma. In addition, the growth in the test on MDA-MB-231 breast was 92.9%; in the test with RXF 393 renal, 109%; with SF-268 CNS it was 102%; in the test on SF-295 CNS, 94%; in the test on SF-539 CNS, 92.5%; in the test on UACC-257 melanoma, 110%. For the same compound, the growth with M14 melanoma is 94.5%.

In the case of `Cc1ccc(-c2csc(NC(=O)CSc3nc(-c4ccccc4)cc(=O)[nH]3)n2)cc1`, the growth in the test on NCI-H23 lung was 92.2%; in the test on NCI-H226 lung, 103%; in the test with NCI-H322M lung it was 93.4%; with HOP-62 NSCLC, 100%; in the test on NCI-H460 lung it was 101%; with HOP-92 NSCLC it was 82.5%. Besides, the growth in the test on NCI-H522 lung was 80.3%; in the test on A549/ATCC NSCLC, 91.7%; with 786-0 renal it was 104%; in the test on COLO 205 colon it was 109%; in the test with DU-145 prostate it was 103%; in the test with MALME-3M melanoma, 94.4%. Moreover, the growth in the test with MDA-MB-231 breast was 93.2%; in the test on RXF 393 renal, 110%; with SF-268 CNS, 90.2%; with SF-295 CNS it was 87.5%; in the test on SF-539 CNS, 97.7%; in the test on UACC-257 melanoma, 99.9%. In addition, the growth in the test on M14 melanoma was 105%.

As for `CN1C(N2CCN(S(=O)(=O)c3ccccc3)CC2)=NS(=O)(=O)c2ccccc21`, the growth in the test on NCI-H23 lung was 98.2%; with NCI-H226 lung, 112%; in the test with NCI-H322M lung, 82.6%; in the test with HOP-62 NSCLC, 89%; with NCI-H460 lung it was 103%; with HOP-92 NSCLC, 86.8%. Moreover, the growth is 80.2% with NCI-H522 lung; 69.7% in the test with A549/ATCC NSCLC; 99.5% in the test with 786-0 renal; 109% in the test with COLO 205 colon; 139% with DU-145 prostate; 103% in the test with MALME-3M melanoma. In addition, the growth is 104% in the test on MDA-MB-231 breast; -6.07% (active) with RXF 393 renal; 101% in the test with SF-268 CNS; 39.9% in the test with SF-295 CNS; 111% in the test on SF-539 CNS; 61.5% with UACC-257 melanoma. The growth with M14 melanoma was 99.8%.

As for `CC/C(=C\c1ccc(OC)cc1)C(=O)c1ccc(OC)cc1`, the growth in the test with NCI-H23 lung was 86.4%; in the test on NCI-H226 lung, 93.7%; in the test on NCI-H322M lung, 92.5%; in the test on HOP-62 NSCLC it was 86.8%; with NCI-H460 lung it was 102%; with HOP-92 NSCLC, 85.2%. For the same compound, the growth in the test on NCI-H522 lung is 74.3%; in the test with A549/ATCC NSCLC, 123%; in the test on 786-0 renal, 97.3%; with COLO 205 colon, 121%; with DU-145 prostate, 105%; in the test with MALME-3M melanoma, 114%. The growth was 96.4% with MDA-MB-231 breast; 126% in the test with RXF 393 renal; 101% with SF-268 CNS; 76.5% in the test on SF-295 CNS; 96.5% in the test with SF-539 CNS; 101% in the test on UACC-257 melanoma. In the test on M14 melanoma, the growth is 102%.

For `Cc1ncc(C(=O)Nc2ccc(CN3CCN(C)CC3)c(C(F)(F)F)c2)cc1C#Cc1cnc(N)cc1C#N`, the growth in the test on NCI-H23 lung was 30.6%; with NCI-H226 lung, -71% (active); with NCI-H322M lung it was 28%; in the test with HOP-62 NSCLC it was 42.3%; in the test on NCI-H460 lung it was -77.6% (active); in the test on HOP-92 NSCLC, 17.3%. Moreover, the growth in the test on NCI-H522 lung was -46.2% (active); in the test with A549/ATCC NSCLC, -89.5% (active); with 786-0 renal, -65.5% (active); in the test on COLO 205 colon, 21.5%; with DU-145 prostate, -96.1% (active); in the test on MALME-3M melanoma, -94.3% (active). Further, the growth was -81.4% (active) in the test with MDA-MB-231 breast; -93.3% (active) in the test on RXF 393 renal; 22.9% with SF-268 CNS; 70% with SF-295 CNS; -98.4% (active) in the test on SF-539 CNS; -89.3% (active) with UACC-257 melanoma. For the same compound, the growth with M14 melanoma is -75.1% (active).

On to `O=C1CC(=O)OC(c2ccc([N+](=O)[O-])cc2)O1`, for which the growth was 43.6% in the test on NCI-H23 lung; 34.8% in the test with NCI-H226 lung; 51.7% with NCI-H322M lung; 26.5% with HOP-62 NSCLC; 35.6% in the test on NCI-H460 lung; 36.9% with HOP-92 NSCLC. For the same compound, the growth in the test with NCI-H522 lung is -65.5% (active); in the test with A549/ATCC NSCLC, 33.6%; in the test on 786-0 renal, -73.8% (active); in the test on COLO 205 colon, -31% (active); in the test with DU-145 prostate it was 13.9%; with MALME-3M melanoma it was -36.6% (active). Moreover, the growth in the test on MDA-MB-231 breast was -3.22% (active); in the test on RXF 393 renal, -91% (active); with SF-268 CNS, 4.85% (active); in the test with SF-295 CNS, 70.3%; in the test with SF-539 CNS, -69.9% (active); in the test on UACC-257 melanoma it was -23.6% (active). The growth with M14 melanoma was -64.4% (active).

The values above are taken from PubChem BioAssay (NCI).
